Screening results as filed in PubChem.
Shown are actives, neighbours in structure and some others; about 7.9% of the full set was active somewhere.
PD-1 reversal: reversal of PD-1 mediated T-cell inhibition; 29,000 tested, under 10 active; primary human CD4 T cells, PD-L1 beads, CellTiter-Glo 96 h; activation, % (test concentration not listed); call rule not given here
Hedgehog inh: Sonic Hedgehog pathway inhibition. hit rate 2.1% among 22,000. Shh-LIGHT2 Gli-luciferase reporter, 30 h. inhibition, % (no concentration beside the values);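 active = mean inhibition across valid replicates above about 65%, limit read from the data; inconclusive = mean under the limit, yet half or more replicates past it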;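 also: pathway switched on by Shh-conditioned medium diluted 1 in 25 in low serum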
MITF inh: blocks MITF activity; TRPM1 promoter luciferase, luminescence, 24 h; inhibition, % (test concentration not listed); hit rate 0.28% among 37,000; AID 2240; in the data active = inhibition above about 85%; inconclusive = no clear call, values can overlap the other calls; inactive = below about 68%;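 also: human melanocyte line stably carrying TRPM1 promoter luciferase reporter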
NOMO-1 viab: STK33 inhibitor candidate reducing NOMO-1 cell viability; hit rate 7.5% among 37,000; inhibition, % (no concentration beside the values); AID 2330; NOMO-1 AML viability, CellTiter-Glo luminescence, 72 h; in the data active = inhibition above about 80%; inconclusive = no clear call, values can overlap the other calls
A number is an active result; n = inactive; u = inconclusive; x = no result shown.

SMILES	PD-1 reversal	Hedgehog inh	MITF inh	NOMO-1 viab
C[C@@H]1CN([C@H](C)CO)C(=O)c2cc(NC(=O)Nc3ccc(F)cc3)ccc2O[C@H]1CN(C)Cc1ccc(Oc2ccccc2)cc1	n	x	n	n
C[C@H]1CN([C@@H](C)CO)C(=O)c2cccc(NC(=O)Nc3cccc4ccccc34)c2O[C@H]1CN(C)C(=O)Nc1ccc(C(F)(F)F)cc1	n	n	n	109
N#C/C(N=Cc1cccs1)=C(\C#N)NCc1ccccc1Sc1ccc(Cl)cc1	n	n	n	n
CC(=O)OCOC(=O)CN(CC(=O)OCOC(C)=O)c1ccccc1OCCOc1ccccc1N(CC(=O)OCOC(C)=O)CC(=O)OCOC(C)=O	x	n	n	113
C[C@H]1CC[C@@H]2[C@@H](C(=O)c3c(O)c([C@]4(O)CC[C@@H](O)[C@H]5O[C@H]54)c[nH]c3=O)[C@@H](C)C=C[C@H]2C1	n	96	n	121
CC(C)(C)c1ccc(-c2cc3ccccn3c2)cc1	n	n	n	104
C[C@@H]1CN([C@@H](C)CO)C(=O)c2cccc(NS(=O)(=O)c3ccc(Cl)cc3)c2O[C@@H]1CN(C)Cc1ccc(-c2ccccc2)cc1	n	u	n	115
C[C@@H]1CN([C@@H](C)CO)C(=O)c2cccc(NC(=O)Nc3ccc(C(F)(F)F)cc3)c2O[C@@H]1CN(C)Cc1ccccc1	n	n	n	88.8
CCC(=O)Nc1ccc(S(=O)(=O)Nc2nccc(/C=C/c3ccccc3Cl)n2)cc1	n	x	n	n
COc1cccc(NC(=O)CN(c2ccc(C)cc2C)S(C)(=O)=O)c1	n	x	n	n
CC1(C)CC[C@]2(C(=O)O[C@@H]3O[C@H](CO)[C@@H](O)[C@H](O)[C@H]3O)CC[C@]3(C)C(=CCC4[C@@]5(C)C[C@@H](O)[C@H](O)[C@@](C)(COC(=O)c6cc(O)c(O)c(O)c6)C5[C@H](O)C[C@]43C)[C@@H]2C1 (stereo partly specified)	n	n	n	109
C[C@H]1CN([C@@H](C)CO)C(=O)c2cc(NC(=O)Cc3cn(C)c4ccccc34)ccc2O[C@@H]1CN(C)Cc1ccc2c(c1)OCO2	x	x	n	98
CCOc1ccc2ccccc2c1C(=O)NCc1ccco1	n	x	n	n
C[C@H](CO)N1C[C@H](C)[C@@H](CN(C)Cc2ccc(Oc3ccccc3)cc2)Oc2c(NC(=O)C3CCCCC3)cccc2C1=O	n	n	n	87.6
Cc1ccc(S(=O)(=O)Nc2cccc3c2O[C@@H](CN(C)Cc2ccc(Oc4ccccc4)cc2)[C@H](C)CN([C@@H](C)CO)C3=O)cc1	x	n	n	n
C[C@H]1CN([C@@H](C)CO)C(=O)Cc2cc(NC(=O)Nc3ccc(F)cc3)ccc2O[C@@H]1CN(C)Cc1ccc(C(F)(F)F)cc1	x	n	n	117.3
COC(=O)COc1cccc(NC(=O)c2ccccc2I)c1	x	x	n	110
COc1cc2c(c(OC)c1OC)C[C@H]1COC(=O)[C@@H]1Cc1c-2cc(OC)c(OC)c1OC	x	67	x	x
CCOC(=O)CSc1nc(N)c2c3c(sc2n1)COC(C)(C)C3	n	x	n	105
COc1ccc2nc(Sc3c([N+](=O)[O-])nc(C)n3Cc3ccccc3)[nH]c2c1	n	x	n	102.3
C[C@@H]1CN([C@H](C)CO)C(=O)Cc2cc(NC(=O)C3CCCCC3)ccc2O[C@@H]1CN(C)Cc1ccc(-c2ccccc2)cc1	n	n	n	113
Cc1ccccc1C1CC(=O)c2c(ccc3ccccc23)N1 (stereo unspecified)	n	n	n	139.7
CC(C)c1ccc(N2C=Nc3ccc(C(C)C)cc3C2)cc1	n	n	n	115
C[C@@H]1CN([C@H](C)CO)C(=O)c2cccc(NC(=O)C3CCCCC3)c2O[C@H]1CN(C)Cc1ccc(Oc2ccccc2)cc1	n	n	n	n
Cc1ccc(S(=O)(=O)N(C)CC(=O)Nc2ccccc2[N+](=O)[O-])cc1	n	x	n	n
SMILES	PD-1 reversal	Hedgehog inh	MITF inh	NOMO-1 viab
COC(=O)c1cc(NC(=O)c2ccco2)cc(C(=O)OC)c1	n	n	n	n
COC(=O)COc1cccc(NC(=O)c2ccc(Br)cc2)c1	n	x	n	119.4
Cc1cc2nc(Sc3c([N+](=O)[O-])nc(C)n3Cc3ccccc3)[nH]c2cc1C	n	x	n	106.9
Cc1cc(C(=O)SCc2ccccc2)nn1Cc1c(Cl)cccc1Cl	n	n	n	n
COC(=O)COc1cccc(NC(=O)c2cc(OC)cc(OC)c2)c1	n	x	n	108.6
COc1ccc(CN2C(=O)C(O)(CC(=O)c3c(C)n[nH]c3C)c3ccccc32)cc1OC (stereo unspecified)	n	x	n	n
C[C@@H]1CN([C@H](C)CO)C(=O)c2cc(NC(=O)Nc3ccc(F)cc3)ccc2O[C@H]1CN(C)Cc1ccc(Cl)c(Cl)c1	n	n	n	n
Cc1ccc2c(c1)C(=O)C1(O)CCN(c3ccccc3)C1=N2 (stereo unspecified)	n	n	n	108.8
O=C(CSc1nc2ccccc2nc1N1CCCC1)NCCc1ccc(Cl)cc1	n	n	n	n
CC(O)c1ccc2ccccc2c1 (stereo unspecified)	n	n	n	n
